From PubChem BioAssay (NCI)
This is part of a sample that, as a whole, favours compounds with a hit. Of some 83,000 tested, about 20% had one in any assay.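 The endpoint reported here, percent growth, reads 100 for growth as untreated, 0 for no net growth and -100 for all cells dead.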 Values without a mark were called inactive. Calls of active or inactive are those of the source. Rule for the calls: active = growth percent below 10; inactive = the rest.

How the values were obtained:
Test in all cases: NCI-60 one-dose screen, 48 h (100 = growth as untreated, 0 = no growth, -100 = all killed)
Conditions in all cases: 10 µM unless noted
SK-MEL-2 melanoma = tested on: SK-MEL-2 melanoma
EKVX NSCLC = tested on: EKVX NSCLC
SN12C renal = tested on: SN12C renal
UO-31 renal = tested on: UO-31 renal
TK-10 renal = tested on: TK-10 renal
ACHN renal = tested on: ACHN renal
CAKI-1 renal = tested on: CAKI-1 renal
A498 renal = tested on: A498 renal
CCRF-CEM leukemia = tested on: CCRF-CEM leukemia
MOLT-4 leukemia = tested on: MOLT-4 leukemia
SR leukemia = tested on: SR leukemia
RPMI-8226 leukemia = tested on: RPMI-8226 leukemia
OVCAR-8 ovarian = tested on: OVCAR-8 ovarian
OVCAR-5 ovarian = tested on: OVCAR-5 ovarian
OVCAR-4 ovarian = tested on: OVCAR-4 ovarian
SK-OV-3 ovarian = tested on: SK-OV-3 ovarian
IGROV1 ovarian = tested on: IGROV1 ovarian
OVCAR-3 ovarian = tested on: OVCAR-3 ovarian
HS 578T breast = tested on: HS 578T breast
NCI/ADR-RES ovarian = tested on: NCI/ADR-RES ovarian

SMILES	growth (SK-MEL-2 melanoma)	growth (EKVX NSCLC)	growth (SN12C renal)	growth (UO-31 renal)	growth (TK-10 renal)	growth (ACHN renal)	growth (CAKI-1 renal)	growth (A498 renal)	growth (CCRF-CEM leukemia)	growth (MOLT-4 leukemia)	growth (SR leukemia)	growth (RPMI-8226 leukemia)	growth (OVCAR-8 ovarian)	growth (OVCAR-5 ovarian)	growth (OVCAR-4 ovarian)	growth (SK-OV-3 ovarian)	growth (IGROV1 ovarian)	growth (OVCAR-3 ovarian)	growth (HS 578T breast)	growth (NCI/ADR-RES ovarian)
O=C(Nc1ncccc1OCc1ccccc1)NC1CCCCCC1	91.9%	88.2%	78.6%	85.1%	94%	93.4%	86.7%	101%	77.5%	78.7%	61.5%	68.1%	104%	95%	84.6%	110%	89.1%	89.1%	105%	89.7%
Cc1ccc2nc(NC(=O)CSc3nc(-c4ccccc4)c(C#N)c4nnnn34)sc2c1	109%	106%	111%	80.2%	141%	106%	94.6%	109%	106%	99.4%	72.8%	117%	108%	113%	101%	100%	102%	122%	98%	106%
COc1ccc(/C=C/C(c2cc(OC)c(OC)c(OC)c2)n2ccnc2)cc1O (stereo not given)	41.7%	81.2%	57.2%	59.9%	84.5%	46.3%	60.2%	67.5%	37.1%	31.9%	6.18% (active)	15.1%	41%	103%	78.8%	33.5%	55.7%	4.86% (active)	32.1%	45.7%
CC1CCN(C(=S)SCC(=O)NC(=O)c2ccccc2)CC1	102%	102%	109%	92%	99.8%	112%	102%	99.6%	106%	93.6%	80.6%	102%	112%	101%	96.6%	104%	107%	111%	102%	105%
Cc1ccc(/C=C(\C#N)n2nnc3cc(F)c(F)cc32)cc1	14.8%	30.9%	2.07% (active)	13.2%	22.4%	22.5%	32.6%	13%	5.57% (active)	-2.32% (active)	7.33% (active)	4.53% (active)	6.79% (active)	-4.62% (active)	46%	53.6%	2.76% (active)	7.86% (active)	36.1%	12.9%
NNCCc1ccc(NC(=O)CCCc2ccc(C(=O)Nc3ccccc3N)cc2)cc1	42.6%	81.7%	80.1%	69.5%	32.5%	89.2%	80.6%	60.9%	0.638% (active)	27.9%	55.2%	41.8%	45.6%	74%	70.1%	79.3%	86.8%	75%	77.8%	85%
Fc1ccc2[nH]cc(-c3nc(-c4c[nH]c5ccncc45)cs3)c2c1	-49.9% (active)	-45.7% (active)	-49.8% (active)	-69.9% (active)	-37.4% (active)	-78.2% (active)	-17.4% (active)	62.1%	-19.2% (active)	-32.6% (active)	-6.91% (active)	-24.2% (active)	-41.5% (active)	24.3%	-0.149% (active)	63.1%	-43.2% (active)	-74.3% (active)	-38.3% (active)	16.9%
O=C(/C=C/c1ccc(Oc2ccc(Br)cc2)cc1)c1ccc(Br)cc1	96.5%	103%	97.2%	78.8%	95.2%	102%	93.5%	73.6%	91.9%	90.5%	85.7%	83.5%	94.7%	110%	95%	108%	99%	102%	102%	98.1%
O=C(CN1CCN(c2cc3c(cc2F)c(=O)c(C(=O)O)cn3C2CC2)CC1)N/N=C/c1ccco1	105%	97.8%	108%	88.3%	101%	98.1%	99.7%	91.7%	107%	93.9%	92.9%	101%	98.2%	85.1%	105%	88.8%	101%	107%	95.5%	103%
O=C(O)[C@@H](Cc1ccc2ccccc2c1)NC(=O)n1c2ccccc2c2ccccc21	33.3%	47.9%	34.1%	38.9%	58.1%	48.8%	30.5%	9.24% (active)	13%	24.5%	25.7%	9.9% (active)	21.2%	37.6%	43.9%	39.7%	29.6%	6% (active)	17.4%	7.01% (active)
COc1ccc2cc(-c3ccnc4c(N=Nc5ccc(Cl)cc5)c(N)nn34)ccc2c1	118%	114%	100%	77.7%	102%	100%	92.2%	97.2%	91.6%	100%	95.2%	94.9%	93.9%	99.7%	116%	93.7%	102%	105%	92.9%	94.5%
Cc1ccc(/C=C/C(=O)c2ccc(-n3cc(CN4CCN(c5cc6c(cc5F)c(=O)c(C(=O)O)cn6C5CC5)CC4)nn3)cc2)cc1	95.5%	96%	67.7%	61.8%	104%	89.8%	69.8%	64.5%	84.3%	86%	63.2%	44.3%	62.5%	109%	94.8%	84.7%	69.9%	96%	80.5%	103%
Cc1ccc(S(=O)(=O)c2nc(-c3ccccc3)oc2Sc2nc3ccccc3s2)cc1	88.6%	97.1%	61.4%	64.3%	111%	96.8%	91.5%	80.4%	23.6%	12.3%	15.5%	56.7%	60%	124%	55.5%	116%	80%	77.9%	101%	70.7%
NC(=O)c1cnc(Nc2cccc(N)c2)nc1NCCCNC(=O)C1CCC1	65.2%	93%	33%	27.8%	32.1%	49.5%	37.2%	90.4%	25.9%	26.1%	77.1%	97.3%	71.1%	119%	88.5%	27.1%	65.8%	82.6%	72.8%	108%
O=C(NNC(=O)c1ccc(NC(=O)c2ccccn2)cc1)Nc1ccc2ccccc2c1	114%	113%	101%	82.5%	111%	104%	106%	137%	104%	108%	126%	109%	102%	121%	106%	115%	109%	126%	111%	106%
CC(C)N1C(=O)/C(=c2\sc3n(c2=O)C2C(NN=3)N(C)C(=O)N2C)c2ccccc21 (stereo not given)	73.5%	88.8%	81.7%	52.7%	94.5%	59.2%	28.6%	23.8%	69.8%	71.5%	23.3%	94.5%	79.6%	84.6%	85%	76.3%	53.2%	20.7%	41.7%	51.5%
COc1ccc(Oc2nc(Nc3ccc(N4CCOCC4)cc3)ncc2NC(=O)Nc2cc(OC)cc(OC)c2)cc1	17.8%	73.1%	-12.7% (active)	47.8%	28.4%	17.4%	16.3%	9.34% (active)	65%	36.8%	50.7%	54.3%	18.4%	60.9%	54.5%	57.4%	37.8%	18.3%	36.2%	80.8%
Cc1ncc(C(=O)Nc2ccc(CN3CCN(C)CC3)c(C(F)(F)F)c2)cc1C#Cc1cnc(N)c2ncccc12	-29.8% (active)	42.8%	-20.3% (active)	-9.37% (active)	46.3%	0.608% (active)	7.54% (active)	-6.89% (active)	-1.21% (active)	-24.9% (active)	-33.9% (active)	-26.2% (active)	-24.7% (active)	49.8%	-6.15% (active)	0.896% (active)	10.4%	55.4%	24.2%	33.2%
CC(C)CCN(CCC(C)C)CC(O)c1cc2c(c3ccccc13)CCCC2 (stereo not given)	76.4%	73%	68.6%	48.7%	102%	52.4%	77.2%	52.5%	65.6%	55.6%	11.8%	49.3%	81.6%	71.5%	78.2%	76.8%	64.2%	85%	80.6%	71.8%
CC1(C)CC[C@]2(C(=O)N[C@H](CO)Cc3ccccc3)CC[C@]3(C)C(=CC[C@@H]4[C@@]5(C)CCCNC(C)(C)[C@@H]5CC[C@]43C)[C@@H]2C1	107%	90.9%	78.6%	66.5%	95.5%	101%	77.3%	85.1%	41.8%	35.1%	-5.95% (active)	36%	97%	101%	87.7%	100%	65.1%	97.3%	85.6%	85.6%
COc1ccc2c(c1)CCc1[nH]nc(-c3cc(OC)c(OC)c(OC)c3)c1-2	31.1%	33.7%	31.9%	13.8%	50.1%	25.4%	26%	-9.65% (active)	0.932% (active)	9.32% (active)	-26.2% (active)	22.3%	7.98% (active)	56%	45.3%	-7.59% (active)	25.5%	1.01% (active)	23%	0.961% (active)
CC1=C(C(=O)Nc2ccccc2)C(c2ccc3c(c2)OCO3)NC(=S)N1 (stereo not given)	106%	107%	104%	88.2%	97.8%	107%	97.1%	114%	115%	112%	99.2%	109%	104%	115%	114%	110%	103%	110%	105%	106%
C#CCO[C@H]1CC(CC#C)(CC#C)C(=O)[C@@H]2[C@H]1[C@H]1C[C@@H]3[C@@]4(C)CCC[C@@](C)(C(=O)OC)[C@@H]4CC[C@@]23C=C1C(C)C	97.9%	94.7%	94.1%	-34.5% (active)	99.2%	72.7%	41%	85.7%	-41.5% (active)	76.7%	-4.27% (active)	54.2%	58.4%	92.3%	85.2%	95.8%	-64.2% (active)	71.7%	94.2%	78.5%
CC1(C)N=C(N)N=C(N)N1c1ccc(CCCCc2ccccc2)c(Cl)c1	4.71% (active)	53%	11%	49.5%	15.9%	18.8%	14.1%	54.5%	13.2%	1.8% (active)	-8.35% (active)	4.29% (active)	26.1%	28.5%	20.6%	38.1%	-24.4% (active)	-10.6% (active)	36.4%	54.8%
COc1cc(-c2nc3cc(Cl)c(Cl)cc3[nH]2)ccc1OCC(=O)N=Nc1c(O)[nH]c2ccc(Cl)cc12	-27.3% (active)	45.7%	0.477% (active)	89%	36.5%	29.2%	15.2%	20.1%	-31.3% (active)	-27.8% (active)	-30.7% (active)	10.4%	2.5% (active)	26.8%	12.2%	-5.3% (active)	-0.308% (active)	-94.3% (active)	-14% (active)	88.2%
S=c1nc2oc(-c3ccccc3)c(-c3ccccc3)c2c(/N=C\c2ccco2)[nH]1	92.1%	95.7%	99.1%	81.2%	99.6%	93.8%	92.3%	101%	108%	84%	86.3%	97.6%	97.4%	87.7%	93.6%	109%	101%	98.4%	81.9%	100%
COc1cc2c(cc1OCCCCN1CCN(C(=S)SCCC(C#N)(c3ccccc3)c3ccccc3)CC1)N=C[C@@H]1CCCN1C2=O	-95.1% (active)	-94.8% (active)	-57.4% (active)	10.8%	-79.6% (active)	-68.8% (active)	-64.7% (active)	-95% (active)	-20.2% (active)	-13.2% (active)	-44.1% (active)	-18% (active)	15.9%	-17.1% (active)	-11.8% (active)	-7.37% (active)	-76.6% (active)	-85.9% (active)	-11.7% (active)	13.9%
